Holding throughout (set-up): scale not given: direction of the effect not stated beside the values
Test [1] concerns the target Protein translocase subunit SecA (Escherichia coli (strain K12)) (UniProt P10408). Briefly: Assay to Identify E. coli SecA ATPase Inhibitors. Type of test: functional. As to conditions: 30 µM.
For test [2], the target named is T1, Ubiquitin-activating enzyme e1, putative (Leishmania donovani (strain BPK282A1)) (UniProt E9BSI1).
T1 sequence (whole entry): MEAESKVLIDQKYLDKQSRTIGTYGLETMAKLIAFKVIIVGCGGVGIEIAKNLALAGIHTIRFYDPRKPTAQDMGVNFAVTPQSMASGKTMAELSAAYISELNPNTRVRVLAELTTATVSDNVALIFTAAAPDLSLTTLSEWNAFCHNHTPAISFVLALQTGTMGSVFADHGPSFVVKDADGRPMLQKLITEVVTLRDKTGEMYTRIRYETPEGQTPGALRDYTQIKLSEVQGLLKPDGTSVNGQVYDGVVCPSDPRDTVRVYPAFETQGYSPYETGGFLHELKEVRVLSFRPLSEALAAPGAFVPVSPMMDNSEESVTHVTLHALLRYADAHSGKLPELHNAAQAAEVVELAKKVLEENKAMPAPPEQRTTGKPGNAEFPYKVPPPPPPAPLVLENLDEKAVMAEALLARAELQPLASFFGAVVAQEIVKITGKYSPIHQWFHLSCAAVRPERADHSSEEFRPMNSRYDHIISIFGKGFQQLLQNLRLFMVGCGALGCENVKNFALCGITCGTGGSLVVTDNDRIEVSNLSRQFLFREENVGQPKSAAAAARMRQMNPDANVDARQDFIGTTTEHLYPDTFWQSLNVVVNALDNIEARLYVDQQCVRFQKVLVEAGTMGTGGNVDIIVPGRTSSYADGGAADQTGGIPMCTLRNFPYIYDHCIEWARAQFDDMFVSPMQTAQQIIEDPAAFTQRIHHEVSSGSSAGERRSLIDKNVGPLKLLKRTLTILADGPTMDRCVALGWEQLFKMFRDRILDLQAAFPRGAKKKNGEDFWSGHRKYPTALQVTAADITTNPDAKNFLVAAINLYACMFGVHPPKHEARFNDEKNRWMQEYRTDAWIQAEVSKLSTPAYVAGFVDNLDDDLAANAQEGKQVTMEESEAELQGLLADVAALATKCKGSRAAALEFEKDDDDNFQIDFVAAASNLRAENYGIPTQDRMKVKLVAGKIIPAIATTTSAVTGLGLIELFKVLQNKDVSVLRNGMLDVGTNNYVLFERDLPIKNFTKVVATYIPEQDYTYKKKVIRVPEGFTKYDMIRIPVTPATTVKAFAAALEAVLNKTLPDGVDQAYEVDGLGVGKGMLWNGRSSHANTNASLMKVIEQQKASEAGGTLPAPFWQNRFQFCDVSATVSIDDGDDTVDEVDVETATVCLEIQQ
The test is described as follows: Leishmania donovani Ubiquitin Activating Enzyme (LdE1). Type of test: functional. As to conditions: 30 µM.

For test [3], the target named is AMP-activated protein kinase, AMPK (Homo sapiens) (UniProt P54646+O43741+P54619+Q9UGJ0+Q9Y478+Q13131+Q9UGI9). The test is described as follows: AMP-dependent Kinase enzyme assay. An in vitro enzyme assay that detects ADP turnover that is directly proportional to AMPK activity. This uses naive AMPK that is activated during the assay with MK-8722. The test is classed as functional. As to conditions: 30 µM.

Test [4] concerns the target Sialic acid-binding Ig-like lectin 9 (Homo sapiens) (UniProt Q9Y336). The test is described as follows: Hs-Siglec9 ALPHAscreen SOP 20170721. As to conditions: 10 µM.
In another test the test system is Trypanosoma cruzi. Briefly: Trypanosoma cruzi phosphomannomutase and mannose-1-phosphate guanylyltransferase assay. The test is classed as functional. As to conditions: 10 µM.
The target in test [5] is T2, Arginase-2, mitochondrial (Homo sapiens) (UniProt P78540).
T2 sequence (whole entry): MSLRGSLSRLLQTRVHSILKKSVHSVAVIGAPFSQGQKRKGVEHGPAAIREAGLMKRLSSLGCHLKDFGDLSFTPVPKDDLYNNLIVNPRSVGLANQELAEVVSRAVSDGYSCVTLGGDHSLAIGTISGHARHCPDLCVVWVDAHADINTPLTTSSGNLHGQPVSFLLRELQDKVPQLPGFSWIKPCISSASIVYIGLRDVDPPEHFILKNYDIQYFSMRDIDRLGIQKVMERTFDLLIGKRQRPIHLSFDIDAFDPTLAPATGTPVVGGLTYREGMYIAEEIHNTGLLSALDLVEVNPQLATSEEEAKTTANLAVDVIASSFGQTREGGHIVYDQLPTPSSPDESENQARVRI
Briefly: in vitro enzyme assay to detect the production of urea directly proportional to the activity of Arginase II. Also: in the data most compounds retested in dose-response had high values. The test is classed as functional. As to conditions: 33.3 µM.

In test [6] the target is T3, Proteasome subunit beta (Trypanosoma cruzi) (UniProt O96673).
T3 sequence (whole entry): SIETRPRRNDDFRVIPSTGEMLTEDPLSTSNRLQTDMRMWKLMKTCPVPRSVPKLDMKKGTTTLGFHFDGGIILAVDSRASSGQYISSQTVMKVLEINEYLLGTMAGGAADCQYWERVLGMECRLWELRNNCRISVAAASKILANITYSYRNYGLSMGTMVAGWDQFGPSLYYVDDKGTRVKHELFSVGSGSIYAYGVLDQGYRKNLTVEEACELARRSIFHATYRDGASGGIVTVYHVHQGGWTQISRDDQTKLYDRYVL
The test is described as follows: Trypanosoma cruzi proteasome chymotrypsin-like activity (TcProtChymo) assay. Also: in the data most compounds retested in dose-response had high values. The test is classed as functional. As to conditions: 9.37 µM.

For the next test, the species on record is Homo sapiens. Briefly: To identify inhibition of the IFN signalling (Jak-Stat) pathway via expression of an eGFP reporter gene under the control of an IFN-stimulated response element (ISRE) containing MxA promoter. The test is classed as functional. As to conditions: 30 µM.
Test [7] addresses T4, Tyrosyl-tRNA synthetase, putative (Trypanosoma cruzi (strain CL Brener)) (UniProt Q4DSP6).
T4 sequence (whole entry): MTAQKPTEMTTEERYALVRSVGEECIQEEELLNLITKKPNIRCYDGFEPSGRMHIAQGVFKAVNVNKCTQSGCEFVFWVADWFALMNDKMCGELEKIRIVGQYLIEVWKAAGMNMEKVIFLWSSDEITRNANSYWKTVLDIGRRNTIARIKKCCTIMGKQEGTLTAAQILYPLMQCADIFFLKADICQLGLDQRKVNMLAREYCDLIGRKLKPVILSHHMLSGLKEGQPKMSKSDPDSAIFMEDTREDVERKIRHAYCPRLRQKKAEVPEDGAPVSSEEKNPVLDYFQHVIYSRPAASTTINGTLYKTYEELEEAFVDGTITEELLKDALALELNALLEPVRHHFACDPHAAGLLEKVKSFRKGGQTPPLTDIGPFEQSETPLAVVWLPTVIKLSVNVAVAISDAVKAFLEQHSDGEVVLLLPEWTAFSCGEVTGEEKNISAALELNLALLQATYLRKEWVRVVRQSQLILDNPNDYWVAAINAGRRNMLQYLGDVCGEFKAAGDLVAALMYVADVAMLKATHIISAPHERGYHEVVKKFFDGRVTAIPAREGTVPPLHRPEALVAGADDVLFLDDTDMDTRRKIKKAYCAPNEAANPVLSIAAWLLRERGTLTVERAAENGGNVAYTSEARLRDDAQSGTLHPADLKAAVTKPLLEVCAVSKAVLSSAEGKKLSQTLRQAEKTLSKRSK
The test is described as follows: Trypanosoma cruzi tyrosyl tRNA synthetase (TcYRS) _High Tyrosine SOP. Also: in the data most compounds retested in dose-response had high values. As to conditions: 30 µM. Type of test: functional.

In test [8] the target is T4, Tyrosyl-tRNA synthetase, putative (Trypanosoma cruzi (strain CL Brener)). The test is described as follows: Trypanosoma cruzi tyrosyl tRNA synthetase (TcYRS) SOP. The test is classed as functional. As to conditions: 30 µM.
Test [9] concerns the target Chromo domain-containing protein 1 (Saccharomyces cerevisiae (strain ATCC 204508 / S288c) (Baker's yeast)) (UniProt P32657). The test is described as follows: ScCHD-1 Enzyme Inhibition Assay. Also: in the data most compounds retested in dose-response had high values. The test is classed as functional. As to conditions: 30 µM.

Molecules are shown by their SMILES. For some of these results: Results with a measured potency or affinity are listed apart.

Sequence of Sialic acid-binding Ig-like lectin 9 (Homo sapiens) (Q9Y336 whole entry): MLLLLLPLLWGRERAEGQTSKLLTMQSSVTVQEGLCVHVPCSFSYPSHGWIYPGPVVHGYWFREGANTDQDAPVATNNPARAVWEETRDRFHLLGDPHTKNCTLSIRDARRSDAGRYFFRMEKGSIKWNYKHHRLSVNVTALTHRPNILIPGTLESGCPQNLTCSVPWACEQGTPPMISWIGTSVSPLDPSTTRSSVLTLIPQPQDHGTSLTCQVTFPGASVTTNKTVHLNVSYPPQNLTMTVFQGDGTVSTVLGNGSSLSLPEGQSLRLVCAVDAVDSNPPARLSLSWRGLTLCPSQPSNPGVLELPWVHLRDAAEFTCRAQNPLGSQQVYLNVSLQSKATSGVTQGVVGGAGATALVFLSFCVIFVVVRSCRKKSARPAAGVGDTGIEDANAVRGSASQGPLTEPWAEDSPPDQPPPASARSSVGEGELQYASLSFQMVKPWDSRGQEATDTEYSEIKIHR
Sequence of Chromo domain-containing protein 1 (Saccharomyces cerevisiae (strain ATCC 204508 / S288c) (Baker's yeast)) (P32657 whole entry, the tested form may be a part): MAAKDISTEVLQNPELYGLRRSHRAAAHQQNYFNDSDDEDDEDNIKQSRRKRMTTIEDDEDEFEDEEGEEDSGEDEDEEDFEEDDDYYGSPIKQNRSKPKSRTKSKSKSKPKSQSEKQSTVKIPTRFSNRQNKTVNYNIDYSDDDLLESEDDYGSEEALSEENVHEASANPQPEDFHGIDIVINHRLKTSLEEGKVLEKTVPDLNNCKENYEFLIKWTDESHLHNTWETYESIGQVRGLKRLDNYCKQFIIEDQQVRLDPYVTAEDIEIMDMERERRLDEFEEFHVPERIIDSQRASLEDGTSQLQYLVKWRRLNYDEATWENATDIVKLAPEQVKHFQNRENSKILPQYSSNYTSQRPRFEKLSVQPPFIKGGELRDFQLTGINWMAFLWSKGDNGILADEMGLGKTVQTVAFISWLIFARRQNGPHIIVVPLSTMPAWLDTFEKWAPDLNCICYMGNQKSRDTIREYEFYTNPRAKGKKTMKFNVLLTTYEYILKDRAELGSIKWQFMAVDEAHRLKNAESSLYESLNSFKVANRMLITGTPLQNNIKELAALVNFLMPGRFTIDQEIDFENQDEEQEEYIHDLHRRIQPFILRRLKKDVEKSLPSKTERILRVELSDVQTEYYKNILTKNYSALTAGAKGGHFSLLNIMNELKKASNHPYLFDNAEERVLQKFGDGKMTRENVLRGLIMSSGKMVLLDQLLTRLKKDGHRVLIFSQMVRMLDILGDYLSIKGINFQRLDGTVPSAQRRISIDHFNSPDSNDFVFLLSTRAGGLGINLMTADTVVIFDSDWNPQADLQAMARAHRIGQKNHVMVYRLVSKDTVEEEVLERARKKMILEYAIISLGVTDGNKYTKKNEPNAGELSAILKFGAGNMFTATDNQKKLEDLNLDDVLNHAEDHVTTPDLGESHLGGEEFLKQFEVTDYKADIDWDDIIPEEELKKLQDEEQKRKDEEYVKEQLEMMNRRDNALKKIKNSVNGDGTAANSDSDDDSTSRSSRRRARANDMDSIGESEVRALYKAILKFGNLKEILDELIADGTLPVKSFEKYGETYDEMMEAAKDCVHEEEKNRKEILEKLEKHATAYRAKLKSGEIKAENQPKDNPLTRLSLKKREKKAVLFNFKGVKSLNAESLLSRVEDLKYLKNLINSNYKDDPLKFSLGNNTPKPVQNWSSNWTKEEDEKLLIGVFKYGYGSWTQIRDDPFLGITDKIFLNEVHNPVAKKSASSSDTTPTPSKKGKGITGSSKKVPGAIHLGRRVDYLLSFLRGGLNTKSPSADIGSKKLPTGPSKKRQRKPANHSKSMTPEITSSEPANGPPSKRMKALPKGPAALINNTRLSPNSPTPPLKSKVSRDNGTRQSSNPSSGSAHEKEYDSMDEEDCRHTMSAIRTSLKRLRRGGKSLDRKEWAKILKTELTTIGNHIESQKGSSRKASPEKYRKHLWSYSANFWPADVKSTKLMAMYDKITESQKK
Sequence of Protein translocase subunit SecA (Escherichia coli (strain K12)) (P10408 whole entry): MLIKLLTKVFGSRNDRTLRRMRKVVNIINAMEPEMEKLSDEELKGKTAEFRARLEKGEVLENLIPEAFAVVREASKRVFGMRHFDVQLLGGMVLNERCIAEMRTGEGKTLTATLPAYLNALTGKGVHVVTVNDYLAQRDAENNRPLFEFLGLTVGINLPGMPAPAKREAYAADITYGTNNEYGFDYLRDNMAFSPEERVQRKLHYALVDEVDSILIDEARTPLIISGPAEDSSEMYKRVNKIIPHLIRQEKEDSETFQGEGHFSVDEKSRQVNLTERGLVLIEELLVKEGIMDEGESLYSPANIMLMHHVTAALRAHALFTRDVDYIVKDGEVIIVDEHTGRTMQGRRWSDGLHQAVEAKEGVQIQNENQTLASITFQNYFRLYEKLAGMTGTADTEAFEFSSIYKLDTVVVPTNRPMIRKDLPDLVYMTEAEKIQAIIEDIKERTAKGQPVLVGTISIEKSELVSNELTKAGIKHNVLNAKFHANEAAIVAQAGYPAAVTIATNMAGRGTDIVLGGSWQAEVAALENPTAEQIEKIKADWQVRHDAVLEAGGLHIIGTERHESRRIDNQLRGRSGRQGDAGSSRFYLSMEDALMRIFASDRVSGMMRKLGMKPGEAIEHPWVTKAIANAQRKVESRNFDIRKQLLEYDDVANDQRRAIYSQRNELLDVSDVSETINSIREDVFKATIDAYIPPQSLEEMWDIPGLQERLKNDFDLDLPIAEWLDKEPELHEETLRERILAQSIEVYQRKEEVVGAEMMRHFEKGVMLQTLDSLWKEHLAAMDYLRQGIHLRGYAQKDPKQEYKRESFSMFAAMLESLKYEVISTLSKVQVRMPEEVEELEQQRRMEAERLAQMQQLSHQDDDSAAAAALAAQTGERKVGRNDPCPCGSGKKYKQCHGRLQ

For the molecule `O=C(CS(=O)(=O)CC1CCCCC1)NC1CCCCNC1=O` (stereo not drawn), the Percent Effect in test [1] was -5.08%; in test [2], 2.6%; in [3], -1.46%; in [4], 5.38%; in the test on Trypanosoma cruzi it was 4.49%; in [5], -6.05%. Further, the Percent Effect is -2.7% in test [6]; -1.34% in the test filed under Homo sapiens; 0% in test [7]; 9.76% in test [8]; 83.8% in test [9].

`COCC1COCCC12CCN(C(=O)CCc1ccccc1)CC2` (stereo not drawn): the Percent Effect in test [1] is -7.38%; in [2], 0%; in [3], 1.05%; in [4] it was -3.38%; in the test on Trypanosoma cruzi it was -2.73%; in test [5], 0%. The Percent Effect was 4.65% in test [6]; -6.87% in the test filed under Homo sapiens; 3.96% in test [7]; 3.66% in [8]; 6.04% in test [9].

As to `Cc1cnn(CCNCc2ccccc2Oc2cccnc2)c1`, the Percent Effect in test [1] is -0.645%; in [2], 11.4%; in test [3], -5.35%; in test [4] it was -0.251%; in the test on Trypanosoma cruzi, -5.03%; in [5], -9.25%. The Percent Effect in test [6] was 23.3%; in the test filed under Homo sapiens it was 6.29%; in [7] it was 8.33%; in test [8] it was 7.59%; in [9], -26%.

For `CCN1CCN(C2CCN(Cc3cc(C)on3)CC2)C1=O`, the Percent Effect in [1] was -6.77%; in test [2], 5.06%; in [3], 1.9%; in test [4], -3.3%; in the test on Trypanosoma cruzi, 8.21%; in [5], -3.04%. The Percent Effect in [6] was 7.94%; in the test filed under Homo sapiens, 1.37%; in test [7], 3.45%; in test [8] it was 8.86%; in [9], -13.6%.

With `Cc1cc(OCC(=O)NC(C)c2ccc(N3CCOCC3)cc2)no1` (stereo not drawn), the Percent Effect in test [1] was -4.84%; in [2], 18.2%; in test [3], -0.141%; in test [4], 11.2%; in the test with Trypanosoma cruzi, 5.61%; in test [5], -89.7%. In addition, the Percent Effect is 8.15% in [6]; -3.73% in the test filed under Homo sapiens; 3.23% in [7]; 13.6% in test [8]; -6.7% in test [9].

As for `Cc1nn(C)c2cnn(C(C)C(=O)NCc3cccnc3)c12` (stereo not drawn), the Percent Effect in test [1] was -0.721%; in [2] it was 20%; in test [3], -1.87%; in test [4], 5%; in the test on Trypanosoma cruzi, 1.18%; in [5] it was -1.58%. The Percent Effect in test [6] was 12.8%; in the test filed under Homo sapiens, 17.9%; in test [7] it was 5.29%; in [8], 17.9%; in test [9], -9.71%.

For `COCC1CC2(CCN(C(=O)c3cc(C)oc3C)CC2)CN1C(C)C` (stereo not drawn), the Percent Effect in test [1] is -2.57%; in test [2], 0%; in test [3] it was -9.18%; in test [4], -4.84%; with Trypanosoma cruzi, 2.15%; in test [5] it was -1.25%. In addition, the Percent Effect in [6] was 9.21%; in the test listed under Homo sapiens, 1.95%; in test [7] it was 8.91%; in test [8] it was 15.8%; in test [9], -7%.

On to `CNC(=O)CN1CCC(NC(=O)N(C)Cc2cc(C)on2)CC1`, for which the Percent Effect in test [1] is -1.81%; in test [2], 13%; in test [3] it was -1.11%; in test [4], 13.1%; with Trypanosoma cruzi, 9.7%; in [5], 0.632%. Also, the Percent Effect was 9.78% in test [6]; -1.08% in the test filed under Homo sapiens; 8.57% in test [7]; 18.8% in test [8]; -7.35% in [9].

Values taken from ChEMBL document CHEMBL3988442, “University of Dundee, Small-Polar-MMV Screening Library” (2021).
